# Assay results as given in PubChem BioAssay (NCATS).
# Records with an inconclusive call do not appear. A call without a number means that no potency is given here. Calls of active or inactive are those of the source. The call rests on the fitted dose curve; in most records, active means well fitted curve in the direction sought with a large enough effect; inconclusive means small, poorly fitted or top-dose-only effect, or another doubt; inactive means no such curve, though single readings can be large; an effect the other way counts as inactive or inconclusive.
# Columns and labels:
# [1] = biological target: Voltage-gated inwardly rectifying potassium channel KCNH2 (Homo sapiens) (UniProt Q12809); test: qHTS Assay for Small Molecule Inhibitors of the Human hERG Channel Activity (AID 588834);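 further: top concentration of the series differs between compounds; lower thallium flux fluorescence means stronger hERG block; nearly all actives have a fitted effect of over 50% in size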
# Chain of Voltage-gated inwardly rectifying potassium channel KCNH2 (Homo sapiens) (Q12809 whole entry, looked up): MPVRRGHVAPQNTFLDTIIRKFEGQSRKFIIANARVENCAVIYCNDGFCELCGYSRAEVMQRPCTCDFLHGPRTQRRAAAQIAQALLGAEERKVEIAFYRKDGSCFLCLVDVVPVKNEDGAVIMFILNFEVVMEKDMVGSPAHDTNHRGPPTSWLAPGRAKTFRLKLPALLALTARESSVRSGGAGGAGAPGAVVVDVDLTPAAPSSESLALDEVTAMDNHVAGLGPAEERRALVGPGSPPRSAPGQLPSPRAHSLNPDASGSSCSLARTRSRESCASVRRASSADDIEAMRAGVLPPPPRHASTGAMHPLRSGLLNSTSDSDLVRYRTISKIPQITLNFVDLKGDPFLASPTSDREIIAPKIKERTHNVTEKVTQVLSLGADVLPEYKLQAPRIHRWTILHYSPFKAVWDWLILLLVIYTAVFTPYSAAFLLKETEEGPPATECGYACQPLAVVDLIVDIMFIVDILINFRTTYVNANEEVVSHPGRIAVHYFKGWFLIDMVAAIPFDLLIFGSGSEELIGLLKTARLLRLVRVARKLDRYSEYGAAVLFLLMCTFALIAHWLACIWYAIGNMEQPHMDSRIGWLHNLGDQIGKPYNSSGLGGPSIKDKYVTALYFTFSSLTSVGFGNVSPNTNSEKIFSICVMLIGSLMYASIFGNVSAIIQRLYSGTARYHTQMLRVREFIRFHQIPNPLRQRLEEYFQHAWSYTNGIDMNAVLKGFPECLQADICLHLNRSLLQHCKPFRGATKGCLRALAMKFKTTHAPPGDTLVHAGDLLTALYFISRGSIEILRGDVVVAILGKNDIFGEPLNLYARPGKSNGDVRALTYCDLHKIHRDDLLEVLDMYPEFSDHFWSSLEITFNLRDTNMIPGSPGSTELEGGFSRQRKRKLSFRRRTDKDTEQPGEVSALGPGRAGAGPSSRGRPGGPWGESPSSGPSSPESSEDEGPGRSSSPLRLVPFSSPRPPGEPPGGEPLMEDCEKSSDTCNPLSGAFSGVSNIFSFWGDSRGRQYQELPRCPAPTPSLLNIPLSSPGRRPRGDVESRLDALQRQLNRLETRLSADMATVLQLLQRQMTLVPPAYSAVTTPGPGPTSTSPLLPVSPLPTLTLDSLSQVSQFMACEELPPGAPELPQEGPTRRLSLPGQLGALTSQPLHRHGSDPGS
# Procedure, shortened: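 U2OS cells BacMam-transduced with hERG, 2000 cells/well, compound ~10 min at 37 °C before stimulation buffer. FluxOR thallium flux fluorescence read kinetically on FDSS; decrease indicates block; AC50 from Hill fits.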
# [2] = biological target: Luciferin 4-monooxygenase (Photinus pyralis) (UniProt P08659); test: Biochemical firefly luciferase enzyme assay for NPC (AID 624030);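 further: purified P. pyralis luciferase at 10 nM with luciferin and ATP substrate; series mostly up to about 59 µM; nearly all actives have a fitted effect of over 70% in size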
# Chain of Luciferin 4-monooxygenase (Photinus pyralis) (P08659 whole entry, looked up): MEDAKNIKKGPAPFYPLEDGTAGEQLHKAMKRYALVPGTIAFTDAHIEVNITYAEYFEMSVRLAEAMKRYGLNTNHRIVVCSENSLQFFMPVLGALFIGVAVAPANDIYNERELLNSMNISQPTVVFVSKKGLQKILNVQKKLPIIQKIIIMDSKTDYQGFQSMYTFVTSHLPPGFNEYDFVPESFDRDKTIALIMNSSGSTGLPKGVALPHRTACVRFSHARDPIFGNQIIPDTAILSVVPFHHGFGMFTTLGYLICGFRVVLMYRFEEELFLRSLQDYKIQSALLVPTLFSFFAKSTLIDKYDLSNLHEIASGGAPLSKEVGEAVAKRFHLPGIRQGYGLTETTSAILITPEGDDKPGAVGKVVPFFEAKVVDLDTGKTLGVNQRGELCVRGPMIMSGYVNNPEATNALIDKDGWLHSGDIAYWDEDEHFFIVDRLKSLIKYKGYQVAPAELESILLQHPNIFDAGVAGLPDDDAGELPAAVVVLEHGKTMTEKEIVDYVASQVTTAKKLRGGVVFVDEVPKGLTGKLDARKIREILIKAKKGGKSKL
# Procedure, shortened: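 Direct inhibition of firefly luciferase enzyme (10 nM final, 50 mM Tris Acetate) assessed by luminescence within 5 minutes. Percent activity scaled between DMSO and PTC124 positive control, with concentration-effect curves classified by fit quality and response.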
# [3] = S16 Schwann cell viability assay (CellTiter-Glo assay) (AID 624031); further: nearly all actives have a fitted effect of over 70% in size; further: potency means the concentration at half of the fitted maximal effect
# Procedure, shortened: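 Luminescent ATP read-out (CellTiter-Glo) after 24 h compound exposure of native S16 rat Schwann cells at 37 °C. Signals were normalized between cell-free wells and DMSO-treated cells, set as 0% activity.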
# [4] = S16 Schwann cell PMP22 intronic element firefly luciferase assay (AID 624032); further: nearly all actives have a fitted effect of over 30% in size; further: potency means the concentration at half of the fitted maximal effect
# Procedure, shortened: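 Luciferase reporter of PMP22 intronic-element expression in stably transfected S16 rat Schwann cells, read by ONE-Glo luminescence after 24 h compound exposure at 37 C. Activity scaled between DMSO (0%) and positive-control PTC124; concentration-effect curves quality-classified.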
# [5] = qHTS for Inhibitors of the vitamin D receptor (VDR): Hit Validation using a Texas Red Assay (AID 602201); details: VDR coregulator binding, Texas Red fluorescence polarization; agonist-bound VDR ligand-binding domain; further: potency means the concentration at half of the fitted maximal effect
# Excerpt: The vitamin D receptor (VDR) is a ligand-activated transcription factor and is partially responsible for the regulation of the endocrine system. This includes the transcriptional regulation of genes involved in the production of the parathyroid hormone (PTH) and the regulation of the blood calcium level. High levels of PHT can cause hypercalcemia in the case of primary and tertiary hyperparathyroidism. The VDR-mediated gene regulation, activated by its ligand 1,25-dihydroxyvitamin D3 (1,25-(OH)2D3), is governed by the recruitment of coactivators. Our hypothesis is that small molecules, with the ability to inhibit the interaction between VDR and certain coactivators, are able to selectively modulate VDR-mediated transcription. […]
# In a collaboration between the University of Wisconsin, Milwaukee and the NIH Chemical Genomics Center (NCGC) a HTS-compatible enzymatic assay was developed. The assay uses fluorescence polarization as its read-out to measure the inhibition between VDR and coregulator peptide SRC2-3 exerted by small molecules. […]
# Four microliter of either 1.5 uM VDR-LBD, […] LG19078, and 7 nM Texas Red (all final concentrations) in columns 1, 2, and 5 to 48 or 7 nM Texas Red in columns 3 and 4 are dispensed into black medium-binding solid bottom Greiner plates. […] It is then read on the Envision for a fluorescent polarization read-out (Ex 595 nm/Em 615 nm)
SMILES,Potency [1],Potency [2],Potency [3],Potency [4],Potency [5]
C[N+](C)(C)CCCCCC[N+](C)(C)C,inactive,inactive,inactive,inactive,–
Cc1cnc(C(=O)O)c[n+]1[O-],inactive,inactive,inactive,inactive,–
CC(C)(C)c1ccc(C(O)CCCN2CCC(C(O)(c3ccccc3)c3ccccc3)CC2)cc1 (configuration not stated),–,inactive,16.1 µM (active),inactive,–
CC1=C(/C=C/C(C)=C/C=C/C(C)=C/C(=O)Nc2ccc(O)cc2)C(C)(C)CCC1,inactive,inactive,inactive,4.05 µM (active),–
CC(=O)Oc1cc2c(s1)CCN(C(C(=O)C1CC1)c1ccccc1F)C2 (configuration not stated),–,inactive,–,–,–
CC1(C)CCC2=C(O1)c1ccccc1C(=O)C2=O,–,–,–,–,14.1 µM (active)
N#C[C@H]1C[C@H]2C[C@@H]2N1C(=O)[C@@H](N)C12CC3CC(CC(O)(C3)C1)C2,–,inactive,–,–,–
Cc1nnc(C(C)C)n1C1C[C@H]2CC[C@@H](C1)N2CC[C@H](NC(=O)C1CCC(F)(F)CC1)c1ccccc1 (some centres not stated),–,inactive,–,–,–
CCN(CC)CCNC(=O)c1ccc(N)cc1,–,inactive,inactive,inactive,–
CC(=O)CCCCn1c(=O)c2c(ncn2C)n(C)c1=O,inactive,inactive,inactive,inactive,–
Cc1cccc(C)c1OCC(C)N (configuration not stated),inactive,inactive,inactive,inactive,–
O=C(O)CCc1nc(-c2ccccc2)c(-c2ccccc2)o1,inactive,inactive,inactive,inactive,–
CC/C(=C(\c1ccccc1)c1ccc(OCCN(C)C)cc1)c1ccccc1,–,inactive,32.2 µM (active),–,–
C[C@@H](O)[C@H]1C(=O)N2C(C(=O)O)=C(S[C@@H]3CN[C@H](C(=O)N(C)C)C3)[C@H](C)[C@H]12,inactive,inactive,inactive,inactive,–
Clc1ccc(COC(Cn2ccnc2)c2ccc(Cl)cc2Cl)cc1 (configuration not stated),–,inactive,inactive,–,–
COCCCCC(=NOCCN)c1ccc(C(F)(F)F)cc1,–,inactive,–,inactive,–
NC[C@@H]1O[C@@H](O[C@H]2[C@@H](O)[C@H](O[C@@H]3[C@@H](O)[C@@H](N)C[C@H](N)[C@H]3O[C@H]3O[C@H](CN)[C@@H](O)[C@@H](O)[C@H]3N)O[C@H]2CO)[C@H](N)[C@@H](O)[C@@H]1O,–,inactive,–,–,–
O=C1Nc2ccc(Cl)cc2C(C#CC2CC2)(C(F)(F)F)O1 (configuration not stated),–,inactive,inactive,–,–
O=C1NCC2(CCN(CCc3ccccc3)CC2)O1,inactive,inactive,inactive,inactive,–
COc1cc2ncnc(Nc3ccc(F)c(Cl)c3)c2cc1OCCCN1CCOCC1,–,inactive,–,36.1 µM (active),–
CC(C)NCC(O)COc1cccc2[nH]ccc12 (configuration not stated),inactive,inactive,inactive,inactive,–
